Compound activity deposited in PubChem by National Center for Advancing Translational Sciences (NCATS).
The list is not random: actives were taken first. Their share in the collection is about 21%.
DT40 TDP1 no CPT = qHTS for Inhibitors of human tyrosyl-DNA phosphodiesterase 1 (TDP1): qHTS in cells in absence of CPT. Potency, µM (titrated, usually from 46.2 µM), for inactives: at the top dose activity change, negative = growth inhibition, hits mostly inhibitors. DT40 Tdp1-/- hTDP1 cells, no CPT, ATP luminescence, 48 h. hit rate 15% among 420,000. AID 686978, 2013; note: potency is the fitted concentration of half-maximal effect; % is set by controls: 0 for no effect and ±100 for the full control effect; nearly all actives have a fitted effect of over 55% in size
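Luminescent ATP content (CellTiter-Glo) served as the growth readout. Knockout chicken DT40 cells expressing human TDP1 were exposed to compounds without camptothecin for a minimum 48 hr at 37 °C.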
IL-1B inflam inh = inflammasome signaling inhibition, IL-1 beta readout; THP-1 LPS/ATP IL-1B secretion, AlphaLISA, 16 h; hits give low values; activity change, % at 57.5 µM; hit rate 4.7% among 360,000; AID 743279; in the data active = activity change below about -50%; inconclusive = mostly about -30% to -49%; note: % is set by controls: 0 for no effect and ±100 for the full control effect
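Secreted IL-1B measured by AlphaLISA bead assay after 16 h compound exposure of THP-1 cells; compounds (final up to 57.5 uM) added 1 h before LPS (250 ng/mL) and ATP (1.25 mM) stimulation; lower signal means less secretion.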
TDP1 cell CPT = growth inhibition of DT40 Tdp1-/-;hTDP1 cells with camptothecin (screen for TDP1 inhibitors) | chicken DT40 Tdp1-/-;hTDP1 cells + 20 nM CPT, ATP luminescence, 48 h | Potency, µM (top dose mostly 46.2 µM), for inactives: at the highest dose activity change, negative = growth inhibition, hits mostly inhibitors | hit rate 12% among 420,000 | AID 686979; note: potency is the fitted concentration of half-maximal effect; % is set by controls: 0 for no effect and ±100 for the full control effect; nearly all actives have a fitted effect of over 55% in size
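Chicken DT40 Tdp1-/- cells stably complemented with human TDP1 were seeded at 400 cells/well in medium containing 20 nM camptothecin, exposed to pin-transferred compounds, and grown at 37 °C for at least 48 hr. Viability was read as ATP luminescence.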
ClpP mod = qHTS Assay for Activators of ClpP. ATP-dependent Clp protease proteolytic subunit (Bacillus subtilis (strain 168)), P80244. purified B. subtilis ClpP, FRET peptide cleavage, 20 min. Potency, µM (titrated, usually from 57.5 µM), for inactives: at the top dose activity change, negative = active. hit rate 1.9% among 340,000. AID 651965, 2013; active = well fitted falling curve with a large enough effect; inconclusive = small, poorly fitted or top-dose-only effect; inactive = no such curve, though single readings can be large or run the other way; note: potency is the fitted concentration of half-maximal effect; the source files actives as falling curves though it sought activators and does not explain the sign; nearly all actives have a fitted effect of over 65% in size
Target sequence (P80244 whole entry, looked up): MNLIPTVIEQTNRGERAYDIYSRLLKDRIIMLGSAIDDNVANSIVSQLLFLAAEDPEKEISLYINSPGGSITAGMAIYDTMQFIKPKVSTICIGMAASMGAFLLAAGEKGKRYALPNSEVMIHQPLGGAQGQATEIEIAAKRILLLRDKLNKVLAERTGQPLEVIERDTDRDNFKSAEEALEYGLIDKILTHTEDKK
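ClpP 10 microg/mL final, pH 8 Tris/KCl buffer with BSA, glycerol, Tween-20; compound pinned in; FRET-FV substrate; RT 20 min; Ex320/Em430; ΔFRET vs ADEP 5.8 microM, DMSO, no enzyme.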
DRD3 antagonist = D3 dopamine receptor (human) antagonism; D3R cells, DiscoveRx beta-arrestin luminescence, antagonist mode; hits give low values; max response, negative = inhibition, %; hit rate 2.5% among 360,000; in the data active = max response below about -50%; inconclusive = no clear call, values can overlap the other calls; note: % is set by controls: 0 for no effect and ±100 for the full control effect
Target sequence (P35462 whole entry, looked up): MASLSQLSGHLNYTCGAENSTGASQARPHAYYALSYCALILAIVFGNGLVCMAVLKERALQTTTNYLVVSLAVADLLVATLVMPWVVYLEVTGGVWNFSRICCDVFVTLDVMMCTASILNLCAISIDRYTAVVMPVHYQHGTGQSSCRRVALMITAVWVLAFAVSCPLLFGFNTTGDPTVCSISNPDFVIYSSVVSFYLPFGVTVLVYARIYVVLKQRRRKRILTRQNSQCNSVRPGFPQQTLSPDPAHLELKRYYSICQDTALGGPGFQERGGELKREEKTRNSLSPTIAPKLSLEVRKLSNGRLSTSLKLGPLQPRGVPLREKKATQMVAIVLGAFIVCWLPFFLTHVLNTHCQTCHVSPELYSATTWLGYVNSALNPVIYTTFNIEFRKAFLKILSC
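Cells expressing the human receptor were seeded at 1500 cells/well, incubated overnight at 37 degrees C in 5% CO2, then exposed to library compounds with dopamine controls for 90 minutes at 37 degrees C before luminescent detection.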
D3 ag = agonists of human D3 dopamine receptor. max activation, %. hit rate 0.58% among 410,000. D3R DiscoveRx beta-arrestin cells, luminescence, 90 min. P35462; in the data active = max activation above about 30%; note: 0% is about no effect
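Agonist-mode cell screen: cells plated at 1500/well and incubated overnight at 37 °C, then exposed to library compounds for 90 min at 37 °C. Detection reagent was added for 30–60 min at room temperature, and luminescence was read.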
* hit, by the source's call; ? = inconclusive; nt = no result shown. Unless noted, calls come from the whole dose curve; as a rule, active = well fitted inhibition curve with a large enough effect; inconclusive = small, poorly fitted or top-dose-only effect; inactive = flat fitted curve, though single readings scatter.

SMILES	DT40 TDP1 no CPT	IL-1B inflam inh	TDP1 cell CPT	ClpP mod	DRD3 antagonist	D3 ag
Cc1nc2c(c(C)nn2-c2ccccc2)c(C)c1CCC(=O)Nc1ccc(F)cc1	18.4µM*	nt	?	5.2%	nt	43.8*
CCOC(=O)c1[nH]c2ccc(F)cc2c1NC(=O)C(C)N1CCc2cc(OC)c(OC)cc2C1 (stereo unspecified)	?	0.1	?	20µM*	-55.2*	-11.3
CCCCCCCCCCCCN1[C@@H](CC(=O)OC)c2cc(C(F)(F)F)ccc2S1(=O)=O	12.6µM*	37.5	?	-1.3%	?	-29.1
Cc1cc2nc(-c3ccc(SCc4ccc(C#N)cc4)nc3)[nH]c2cc1C	23.1µM*	-11.9	?	?	-18.2	-9.3
CC(=O)c1ccc(N2CCC(c3cc(-c4ccc(Cl)cc4Cl)n[nH]3)CC2)c([N+](=O)[O-])c1	6.51µM*	-55.1*	4.11µM*	0.5%	12.1	-23.6
COc1ccc(-c2nc3c(=O)n(C)c(=O)nc-3n(C)n2)cc1	0.447µM*	nt	0.0891µM*	-2.9%	nt	nt
Cc1ccc2nc(Cl)c3cc(C(=O)N4CCCCC4C)sc3c2c1 (stereo unspecified)	23.1µM*	nt	?	-2.1%	nt	5.9
CC1(c2ccc(OCC#N)cc2)C=C(c2ccc(OCC#N)cc2)n2nc(C(F)(F)F)nc2N1 (stereo unspecified)	?	-85.9*	?	-5.7%	?	-19.4
CCOC(=O)c1ccc(N=Cc2nc(-c3ccccc3)oc2OC(C)=O)cc1	6.51µM*	-17.3	9.2µM*	1.0%	-7.9	1.3
CC1CCc2c(sc3nc(CN4CCOCC4)nc(Sc4ccccc4)c23)C1 (stereo unspecified)	20.6µM*	-20.1	?	0.2%	18.7	6.1
CCCCOC(=O)CSc1nnc(-c2ccccc2)o1	-19.9%	nt	7.6%	1.1%	nt	5.1
COc1ccc(CNc2nc3ccccc3n2CCN2CCCCC2)c(OC)c1	23.1µM*	-100.3*	18.4µM*	-1.7%	?	-15.5
CC(C)OP(=O)(OC(C)C)C(O)c1ccc(N(C)C)cc1 (stereo unspecified)	0.9%	5.0	-16.1%	0.9%	7.8	0.0
O=C(Cn1ccccc1=S)c1ccc(Cl)c(Cl)c1	-20.7%	-81.2*	-2.2%	nt	-10.2	-7.4
CCOc1ccc2nnc(-c3ccc(Br)cc3)n2n1	14.6µM*	10.5	?	-3.0%	-13.1	-6.0
COc1cc2cnc(-c3ccccc3)c(-c3ccc(C#N)cc3)c2cc1OC	16.4µM*	-22.2	?	-20.7%	15.4	20.4
CCOC(=O)C(C(=O)OCC)C(C)(C)/C(C)=N\Nc1ccc([N+](=O)[O-])cc1[N+](=O)[O-]	?	19.1	?	1.1%	4.8	-2.0
CCOC(=O)C1CCN(Cc2cccc(OCc3ccccc3)c2)CC1	-3.7%	27.5	-16.2%	0.8%	-66.5*	2.9
CCSc1nnc(-c2c[nH]c3ccccc23)o1	-22.6%	-12.2	4.4%	nt	-12.7	4.7
CCOC(=O)c1ccc2ncc3c(-c4ccccc4)nn(-c4ccc(F)c(Cl)c4)c3c2c1	-1.1%	nt	-12.1%	23.7%	nt	-12.2
CN(C(=S)Nc1ccc(Oc2ccccc2)cc1)c1ccc(O)cc1	?	-73.4*	?	29.6%	?	-3.1
CCn1nc(C)c(Oc2ccccc2O)c1C	?	88.2	-26.3%	0.6%	5.3	-0.5
COc1ccc(C(=O)N2CCN(C(=O)C3CCCO3)CC2)cc1[N+](=O)[O-] (stereo unspecified)	27.7%	6.6	-1.8%	-0.1%	0.0	-4.6
Cc1ccc(OCC(=O)NNC(=O)C2CCN(c3ncccn3)CC2)cc1	7.7%	21.1	0.4%	-16.4%	-22.1	17.4
COc1ccccc1NC(=O)C1=C(C)Nc2c(C(=O)Nc3ccc(C)cc3)cnn2C1c1cccc(OC)c1OC (stereo unspecified)	?	nt	?	-8.4%	nt	1.3
SMILES	DT40 TDP1 no CPT	IL-1B inflam inh	TDP1 cell CPT	ClpP mod	DRD3 antagonist	D3 ag
COc1ccccc1-c1cncnc1NCc1cccs1	-23.8%	nt	-1.5%	nt	nt	nt
Clc1ccccc1-c1nnc(-c2ccccc2Cl)o1	-11.7%	-10.7	0.7%	-4.2%	14.4	-1.9
O=Cc1ccc(C(=O)OCC(=O)NCCC2=CCCCC2)cc1	1.9%	-1.4	9.4%	-0.2%	2.0	4.0
Cc1ccccc1NC(=O)c1nc(S(=O)(=O)Cc2ccccc2F)ncc1Cl	5.01µM*	nt	1.26µM*	?	nt	nt
CC(=O)Nc1cc(-c2cccc(NS(C)(=O)=O)c2)cn2c(-c3cccc(C(C)=O)c3)cnc12	18.4µM*	64.1	16.4µM*	-19.5%	4.3	3.0
O=C(O)c1ccc(N/N=C/c2ccncc2)cc1	13.1%	6.8	-2.4%	-0.8%	4.0	0.8
COc1ccc(NC(=O)CCCn2c(=O)c3sccc3n(Cc3ccc(C)cc3C)c2=O)cc1	16.4µM*	-29.7	20.6µM*	1.2%	-10.9	1.0
Cc1cc(C)c(NC(=O)CCS(=O)(=O)c2cc3c(cc2Cl)NC(=O)CO3)c(C)c1	nt	nt	nt	1.7%	nt	-11.8
COc1ccccc1CNC(=O)Nc1nc(C(N)CCc2ccccc2)cs1 (stereo unspecified)	18.4µM*	?	18.4µM*	-0.6%	0.0	-6.7
COc1ccc(-c2nnc(COc3ccc4ccccc4c3)o2)cc1OC	?	-10.6	-16.0%	?	45.4	4.7
CC(=O)Nc1ccc(-c2csc(NC(=O)C3=COCCO3)n2)cc1	?	-11.4	?	-4.4%	19.9	-4.3
